# Screening data (PubChem BioAssay)
# DT40 TDP1 CPT: qHTS for Inhibitors of human tyrosyl-DNA phosphodiesterase 1 (TDP1): qHTS in cells in presence of CPT; Potency, µM (top dose mostly 46.2 µM), without a hit: at the highest dose activity change, negative = growth inhibition, hits mostly inhibitors; chicken DT40 Tdp1-/-;hTDP1 cells + 20 nM CPT, ATP luminescence, 48 h; 420,000 compounds, 12% hits; also: potency is read from the fitted curve at half-maximal effect; % is scaled to controls: 0 for no effect and ±100 for the full control effect; nearly all actives have a fitted effect of over 55% in size
#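 Cell growth measured by CellTiter-Glo luminescence after a minimum 48 h, 37 C compound exposure with 20 nM CPT in Tdp1-knockout DT40 cells stably expressing hTDP1, seeded 400/well; qHTS titration format.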
# DT40 TDP1 no CPT: qHTS for Inhibitors of human tyrosyl-DNA phosphodiesterase 1 (TDP1): qHTS in cells in absence of CPT; Potency, µM (series often up to 46.2 µM), without a hit: top-dose activity change, negative = growth inhibition, hits mostly inhibitors; DT40 Tdp1-/- hTDP1 cells, no CPT, ATP luminescence, 48 h; 420,000 compounds, 15% hits; also: potency is read from the fitted curve at half-maximal effect; % is scaled to controls: 0 for no effect and ±100 for the full control effect; nearly all actives have a fitted effect of over 55% in size
#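 Seeded 400 DT40-hTDP1 cells/well (vehicle DMSO, no 20 nM CPT); pinned compounds; ≥48 hr at 37 °C; CellTiter-Glo luminescence as viability measure.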
# MCF10A rerep: A quantitative high throughput screen for small molecules that induce DNA re-replication in MCF 10a normal breast cells | MCF 10A DNA re-replication, Hoechst nuclear intensity, 48 h | Potency, µM (series often up to 46.1 µM), for the others: top-dose activity, positive = re-replication, hits mostly activators | 350,000 compounds, 2.9% hits | AID 624296, 2012; also: potency is read from the fitted curve at half-maximal effect; % of control where 0% means no effect; nearly all actives have a fitted effect of over 50% in size
# IL1B secr inh: qHTS for Inhibitors of Inflammasome Signaling: IL-1-beta AlphaLISA Primary Screen; THP-1 LPS/ATP IL-1B secretion, AlphaLISA, 16 h; stronger effect = lower value; activity change, % at 57.5 µM; 360,000 compounds, 4.7% hits; AID 743279, 2014; in the data active = activity change below about -50%; inconclusive = mostly about -30% to -49%; also: % is scaled to controls: 0 for no effect and ±100 for the full control effect
#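 Secreted IL-1B measured by AlphaLISA bead assay after 16 h compound exposure of THP-1 cells; compounds (final up to 57.5 uM) added 1 h before LPS (250 ng/mL) and ATP (1.25 mM) stimulation; lower signal means less secretion.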
# BCR signal inh: qHTS Assay to Find Inhibitors of Chronic Active B-Cell Receptor Signaling; ABC-DLBCL IkBa-CBG/CBR reporter, luminescence ratio, 4 h; Potency, µM (highest dose often 46.1 µM), for inactives: top-dose activity change, negative = inhibition, hits mostly inhibitors; 340,000 compounds, 0.05% hits; AID 493014, 2011; active = well fitted inhibition curve with a large enough effect in the signal ratio, with a control signal flat, not every such curve was filed as active; inconclusive = small, poorly fitted or top-dose-only effect, or effect the other way, or a change in a side signal; the % refers to the signal ratio;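 also: potency is read from the fitted curve at half-maximal effect; plate controls were basal doxycycline-induced cells for no effect and cells given 10 µM MG132 for full effect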
#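 Concentration-response series (up to 46 uM) were applied to TMD8 dual-reporter cells for 4 h at 37C with doxycycline. Green/red ratio, after filter-overlap correction, defined %Activity; red signal alone was normalised to basal cells and zero luminescence.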
# SW480 rereplic: A quantitative high throughput screen for small molecules that induce DNA re-replication in SW480 colon adenocarcinoma cells | SW480 DNA re-replication, Hoechst DNA content imaging, 48 h | Potency, µM (titrated, usually from 46.1 µM), for inactives: at the top dose re-replication activation, actives largely listed as activators | 340,000 compounds, 1.8% hits; also: potency is read from the fitted curve at half-maximal effect; % of control where 0% means no effect; nearly all actives have a fitted effect of over 55% in size
#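 250 cells/well; 23 nL cpd via pin tool; 48 hr, 37 C, 5% CO2; Hoechst 40 min; imager read of total nuclear intensity, ex 405/em 500-530 nm.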
# * hit, by the source's call; ? = inconclusive; nt = no result given; [ ] = another dose, or the depositor's remark. Rows were chosen to be rich in hits. Some 19% of all compounds tested hit in one or more screens of this group. Unless noted, calls follow the shape of the dose curve; as a rule, active = well fitted curve in the direction sought with a large enough effect; inconclusive = small, poorly fitted or top-dose-only effect, or another doubt; inactive = no such curve, though single readings can be large; an effect the other way counts as inactive or inconclusive.
SMILES,DT40 TDP1 CPT,DT40 TDP1 no CPT,MCF10A rerep,IL1B secr inh,BCR signal inh,SW480 rereplic
C(=C\c1ccccn1)/c1cccnc1,nt,nt,nt,nt,-6%,nt
Cc1ccc(S(=O)(=O)CCC(=O)NCCN2C(=O)S/C(=C/c3ccc(F)cc3)C2=O)cc1,23µM*,18µM*,2%,-62*,?,4%
C#CCOCCOCCOCCNc1nc(N2CCN(C(=O)CCCCCCCCCCNC(=O)[C@H](CO)n3cc(CCCSC)nn3)CC2)nc(N2CCN(C(=O)CCCCCCCCCCNC(=O)[C@H](CO)n3cc(CCCSC)nn3)CC2)n1,8.2µM*,6.5µM*,?,?,9%,-4%
CCCNC(=O)c1ccc(N2CCC3(CC2)CC(c2ccccc2)=NO3)c(NC(=O)c2ccc(Br)cc2)c1,?,-16%,?,-7,4%,11%
C[C@H]1NC(=O)[C@]2(C)[C@@H](c3ccccc3)[C@H]3COc4ccccc4[C@H]3N2C1=O,-3%,-4%,-17%,12,nt,18%
Cc1ccc(-c2cc(C(=O)N3CC(C)CC(C)C3)c3ccccc3n2)o1 (stereo not drawn),?,18µM*,?,?,0%,14%
O=C(NNC(=S)NC(=O)c1cccnc1)c1ccc(Cl)cc1,23µM*,15µM*,4%,38,?,6%
COc1ccc(C2CC(=O)c3c([nH]c(C(=O)OC4CCCC4)c3C)C2)cc1OC (stereo not drawn),-6%,-13%,nt,nt,nt,nt
Nc1ccc(S(=O)(=O)Nc2ccccc2)cc1,5%,-4%,1%,nt,nt,13%
O=C(c1ccccc1)N1CCN(c2ccc(NCc3ccc4c(c3)OCO4)cc2)CC1,15µM*,18µM*,22%,-2,-20%,9%
CCOc1ccccc1Nc1nc(-c2ccc(C)cc2)c(CC(=O)O)s1,?,-14%,nt,nt,nt,nt
COc1ccc(N2CCN(C(=O)c3cc(NC(C)=O)c4c(c3)ncn4CCc3ccccn3)CC2)cc1,4%,-19%,nt,nt,nt,nt
N#CC1=C(N)SC(N)=C(C#N)C1c1ccc(C(F)(F)F)cc1,nt,nt,nt,nt,7%,nt
CC(=O)NC(CSC(CC(=O)c1ccco1)c1ccc(C)cc1)C(=O)O (stereo not drawn),?,16µM*,21µM*,-1,-27%,?
COC(=O)[C@]12CCCCC=C1N(Cc1ccc3c(c1)OCO3)C(=O)[C@H](CC(=O)NCc1cccc(C(F)(F)F)c1)C2,?,?,nt,-18,nt,nt
CCS(=O)(=O)Nc1ccc(C2=NN(C(=O)c3ccccc3)C(c3cccs3)C2)cc1 (stereo not drawn),23µM*,21µM*,?,?,?,7%
CC(C)c1cccc(C(C)C)c1NC(=O)CCl,?,16µM*,0%,-83*,-17%,22%
Cc1cccc(N(Cc2cc3ccccc3[nH]c2=O)C(=O)c2cccc(Cl)c2)c1,23µM*,16µM*,nt,nt,nt,nt
COC(=O)CN(c1cc([N+](=O)[O-])ccc1OC)S(C)(=O)=O,27%,-7%,27%,-27,14%,-9%
CCC1CN(C(=O)Nc2cc(Cl)c(OC)cc2OC)c2ccccc2O1 (stereo not drawn),12%,-2%,nt,nt,nt,nt
Cc1cccc(N2CCN(C(=O)CN3C(=O)NC4(CCCCCC4)C3=O)CC2)c1C,?,21µM*,?,-12,11%,-6%
COc1ccc(-c2cc(C(=O)NCCc3ccccc3)c3c(-c4ccccc4)[nH]nc3n2)cc1OC,16µM*,?,nt,nt,nt,nt
Cc1cccc(NC(=S)N2CCC(NC(=O)c3cccc(F)c3)CC2)c1,11%,-20%,5%,-6,5%,-11%
COC(=O)C1=C(C)NC(C)=C(C(=O)OC)C1C(=O)OCc1nnc(-c2ccccc2Cl)o1,?,?,14%,24,-23%,2%
CC(C)c1ccc(CNc2nc(NCC3CC3)nc3ccsc23)cc1,9.2µM*,10µM*,nt,-30,nt,nt
SMILES,DT40 TDP1 CPT,DT40 TDP1 no CPT,MCF10A rerep,IL1B secr inh,BCR signal inh,SW480 rereplic
CCOC(=O)c1sc(NC(=O)CSc2n[nH]c(-c3ccccc3)n2)c(C#N)c1C,12µM*,?,8.2µM*,-16,?,1%
COC(=O)c1ccccc1NC(=O)CSc1c2c(nc3ccc(Cl)cc13)CCCC2,?,12µM*,nt,nt,nt,nt
COc1ccc(N2CCN(C(=O)c3cccn4c(=O)c5ccccc5nc34)CC2)cc1,-21%,-22%,-1%,7,4%,0%
C[C@H]1CN=C(N(C)C)N1CC1CCCC1,-7%,-19%,0%,25,1%,-21%[9.22 µM]
CCOC(=O)c1c(C)oc2ncnc(NCCc3ccccc3)c12,21µM*,23µM*,nt,nt,nt,nt
COC(=O)N/N=C\c1cc(Br)ccc1OCc1ccccc1,?,?,11%,-73*,-3%,?
COc1ccccc1CCNC(=O)c1ccc(-c2nc(CSc3ccc(C)cc3)c(C)o2)cc1,16µM*,8.2µM*,nt,nt,nt,nt
CO[C@@]12[C@H](COC(N)=O)C3=C(C(=O)C(C)=C(N)C3=O)N1C[C@@H]1N[C@@H]12,0.58µM*,0.73µM*,8%,1,0%,?
CC(C)C(N)c1csc(NC(=O)Nc2ccc(OC(F)(F)F)cc2)n1 (stereo not drawn),?,23µM*,nt,-70*,nt,nt
O=C(C1=C[C@H](c2csc3ccccc23)C[C@H](OCc2ccc(CO)cc2)O1)N1CCOCC1,?,?,-12%,-7,-16%,25%
Cc1cc[n+](CC(=O)c2ccccc2)c2ccccc12,12%,-10%,2%,26,1%,-1%
CCOC(=O)C1(C)CCN1C(=O)c1ccoc1 (stereo not drawn),-18%,12%,nt,4,nt,nt
O=C(/C=C/c1ccc(S(=O)(=O)N2CCOCC2)cc1)NC(CO)C(O)c1ccc([N+](=O)[O-])cc1 (stereo not drawn),-2%,-15%,12%,-1,8%,-2%
Cc1cc(C)cc(C(=O)NCCc2csc(-c3ccc(C(F)(F)F)cc3)n2)c1,?,21µM*,nt,nt,nt,nt
COc1ccccc1N1CCN(c2ncnc3c2nc2n3CCCC2)CC1,18µM*,18µM*,nt,nt,nt,nt
